Holding throughout (assay): NCI-60 one-dose screen, 48 h (100 = growth as untreated, 0 = no growth, -100 = all killed)
Conditions in all cases: 10 µM

The subject of assay [1] is SR leukemia.
Assay [2] deals with RPMI-8226 leukemia.
The test system of assay [3] is OVCAR-8 ovarian.
For assay [4], the system named is OVCAR-5 ovarian.
Assay [5] has as its system OVCAR-4 ovarian.
The test system of assay [6] is SK-OV-3 ovarian.
Assay [7] deals with IGROV1 ovarian.
The subject of assay [8] is OVCAR-3 ovarian.
Assay [9] has as its system HS 578T breast.
The subject of assay [10] is NCI/ADR-RES ovarian.
For assay [11], the system named is T-47D breast.
Assay [12] concerns BT-549 breast.
Assay [13] has as its system MDA-MB-435 melanoma.
Assay [14] deals with SW-620 colon.
The test system of assay [15] is MCF7 breast.
Assay [16] deals with HCT-116 colon.
Assay [17] concerns HCC-2998 colon.
Assay [18] has as its system KM12 colon.

Compounds without any hit were thinned out: in the full panel of roughly 83,000, 20% have a hit.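 Results are percent growth after 48 hours of single-concentration exposure. 100 means growth as in untreated cells, lower positive values show inhibition; negative values down to -100 show cell death.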 Unmarked numbers belong to inactive results. The source made the active and inactive calls. The calls were made as follows: active = growth percent below 10; inactive = the rest.

With `COc1ccc(/C(CS(=O)(=O)c2ccccc2)=N\O)cc1`, the growth in assay [1] was 87%; in assay [2], 101%; in assay [3] it was 103%; in [4] it was 104%; in assay [5], 99.4%; in assay [6] it was 112%. In addition, the growth in assay [7] is 109%; in assay [8], 125%; in assay [9] it was 104%; in [10], 115%; in assay [11], 93.4%; in assay [12], 102%. The growth in [13] is 94.1%; in assay [14], 111%; in assay [15], 94.6%; in assay [16], 125%; in assay [17], 112%; in assay [18] it was 123%.

As for `Cn1c(N)c(N=Cc2ccccc2)c(=O)n(C)c1=O`, the growth is 96.2% in assay [1]; 108% in assay [2]; 110% in assay [3]; 133% in assay [4]; 111% in assay [5]; 96.4% in assay [6]. The growth was 106% in assay [7]; 120% in assay [8]; 100% in [9]; 110% in [10]; 108% in assay [11]; 102% in [12]. Further, the growth is 114% in assay [13]; 107% in [14]; 103% in assay [15]; 92.8% in [16]; 104% in assay [17]; 115% in [18].

In the case of `CC(C)C(C)C(N)C(=O)O` (configuration not stated), the growth is 93.7% in assay [1]; 99.6% in [2]; 105% in assay [3]; 114% in [4]; 115% in [5]; 96% in [6]. Besides, the growth in [7] was 101%; in assay [8], 111%; in assay [9], 117%; in assay [10] it was 107%; in assay [11], 102%; in assay [12], 90.7%. Besides, the growth in assay [13] is 105%; in assay [14] it was 110%; in [15] it was 92.9%; in assay [16], 94.5%; in [17], 101%; in [18], 103%.

In the case of `CCOC(=O)c1cc2c(n1Cc1cc(OC)cc(OC)c1)-c1oncc1CC2`, the growth in assay [1] was 18%; in assay [2] it was 39.5%; in [3], 26.8%; in assay [4], 49%; in [5] it was 48.9%; in assay [6], 5.06% (active). Besides, the growth in assay [7] is 14.3%; in assay [8], -51.2% (active); in assay [9] it was -1.17% (active); in [10], 0.862% (active); in [11], 54.8%; in assay [12], 39.5%. Also, the growth in assay [13] was -37% (active); in assay [14] it was 34.9%; in assay [15] it was 16.6%; in assay [16], 14.2%; in [17], 19.4%; in assay [18] it was 19.5%.

For the molecule `COc1cc(/C=C/C(=O)c2cc(-c3ccc(C(F)(F)F)cc3)ccc2O)cc(OC)c1OC`, the growth in assay [1] is 23.4%; in assay [2], -9.06% (active); in assay [3], 64.1%; in assay [4], 99.6%; in assay [5] it was 64.6%; in assay [6], 81.5%. Further, the growth in assay [7] was 75.3%; in [8], 74.1%; in assay [9], 59.4%; in assay [10], 65.9%; in assay [11], 35.7%; in [12], 73.2%. The growth in assay [13] is 48.4%; in assay [14] it was 54.9%; in assay [15], 43.8%; in assay [16], 46.6%; in assay [17], 94.6%; in [18] it was 69.2%.

As for `Cc1cc(C#Cc2ccccc2)ccc1-n1c(/C=C/c2cc(O)ccc2O)nc2ccccc2c1=O`, the growth was -26% (active) in assay [1]; -18.1% (active) in assay [2]; 16.3% in assay [3]; -24.5% (active) in [4]; 19.2% in assay [5]; -49.3% (active) in [6]. Further, the growth was -12.6% (active) in [7]; -46.2% (active) in [8]; 31.8% in [9]; 6.37% (active) in assay [10]; -16.8% (active) in assay [11]; -11.1% (active) in assay [12]. The growth in [13] was -56.3% (active); in [14] it was 5.7% (active); in assay [15], 2.03% (active); in [16], -43.8% (active); in assay [17] it was -49.6% (active); in [18] it was -5.21% (active).

As to `COCCOC(=O)NC(=O)Nc1ccc(/C(=N/O)c2ccc(Cl)cc2)cc1`, the growth in assay [1] was 8.7% (active); in assay [2] it was 22.3%; in assay [3] it was 4.12% (active); in assay [4], 47.1%; in assay [5], 43.7%; in assay [6], 4.2% (active). In addition, the growth in assay [7] was 30.9%; in assay [8], 0.755% (active); in assay [9] it was 34.4%; in [10], -3.69% (active); in assay [11], 62.5%; in assay [12], 50.9%. Besides, the growth was 3.81% (active) in assay [13]; 29% in [14]; 14.3% in [15]; 4.17% (active) in [16]; -1.35% (active) in assay [17]; 11.7% in assay [18].

`CCc1ccc(-c2nnc(COc3ccc(-c4nc5cc(Cl)c(Cl)cc5[nH]4)cc3OC)o2)cc1`: the growth in assay [1] was 0.504% (active); in [2] it was 56.9%; in [3], 28.9%; in assay [4], 103%; in assay [5], 45.9%; in assay [6], 96.9%. Moreover, the growth in [7] is 64.5%; in [8] it was 65.6%; in assay [9], 77%; in assay [10], 55%; in assay [11] it was 43.6%; in assay [12], 105%. In addition, the growth in assay [13] was 65.2%; in assay [14], 53%; in assay [15], 15.4%; in assay [16] it was 1.36% (active); in assay [17], 82.8%; in [18], 44.1%.

Turning to `CC(=O)OCC(COC(C)=O)(COC(C)=O)COC(C)=O`, the growth was 86.6% in assay [1]; 97.6% in [2]; 103% in assay [3]; 102% in assay [4]; 112% in assay [5]; 99.6% in assay [6]. Further, the growth in assay [7] was 104%; in assay [8], 103%; in [9], 101%; in assay [10], 106%; in assay [11] it was -11.3% (active); in [12] it was 112%. Moreover, the growth in [13] was 111%; in assay [14], 108%; in assay [15] it was 93.8%; in assay [16], 111%; in [17], 101%; in [18] it was 102%.

The values above are taken from PubChem BioAssay (NCI).
